Reference: paper PMC4336329 (PLoS ONE, 2015)
Hit rate of the full screen: of about 310,000 compounds, about 14,000 (4.5%) showed an effect of 50% or more. The effect is printed as a negative number. The entries come from a sample that favours strong results as a whole.

Target: human ether-à-go-go-related gene (hERG) potassium channel (human, UniProt Q12809)
Experiment: primary screen, population patch clamp on CHO cells stably expressing hERG; higher = less effect of the substance
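Also: peak tail current of the secondary pulse compared with the same well before compound.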

Sequence of human ether-à-go-go-related gene (hERG) potassium channel (Q12809 whole entry, looked up): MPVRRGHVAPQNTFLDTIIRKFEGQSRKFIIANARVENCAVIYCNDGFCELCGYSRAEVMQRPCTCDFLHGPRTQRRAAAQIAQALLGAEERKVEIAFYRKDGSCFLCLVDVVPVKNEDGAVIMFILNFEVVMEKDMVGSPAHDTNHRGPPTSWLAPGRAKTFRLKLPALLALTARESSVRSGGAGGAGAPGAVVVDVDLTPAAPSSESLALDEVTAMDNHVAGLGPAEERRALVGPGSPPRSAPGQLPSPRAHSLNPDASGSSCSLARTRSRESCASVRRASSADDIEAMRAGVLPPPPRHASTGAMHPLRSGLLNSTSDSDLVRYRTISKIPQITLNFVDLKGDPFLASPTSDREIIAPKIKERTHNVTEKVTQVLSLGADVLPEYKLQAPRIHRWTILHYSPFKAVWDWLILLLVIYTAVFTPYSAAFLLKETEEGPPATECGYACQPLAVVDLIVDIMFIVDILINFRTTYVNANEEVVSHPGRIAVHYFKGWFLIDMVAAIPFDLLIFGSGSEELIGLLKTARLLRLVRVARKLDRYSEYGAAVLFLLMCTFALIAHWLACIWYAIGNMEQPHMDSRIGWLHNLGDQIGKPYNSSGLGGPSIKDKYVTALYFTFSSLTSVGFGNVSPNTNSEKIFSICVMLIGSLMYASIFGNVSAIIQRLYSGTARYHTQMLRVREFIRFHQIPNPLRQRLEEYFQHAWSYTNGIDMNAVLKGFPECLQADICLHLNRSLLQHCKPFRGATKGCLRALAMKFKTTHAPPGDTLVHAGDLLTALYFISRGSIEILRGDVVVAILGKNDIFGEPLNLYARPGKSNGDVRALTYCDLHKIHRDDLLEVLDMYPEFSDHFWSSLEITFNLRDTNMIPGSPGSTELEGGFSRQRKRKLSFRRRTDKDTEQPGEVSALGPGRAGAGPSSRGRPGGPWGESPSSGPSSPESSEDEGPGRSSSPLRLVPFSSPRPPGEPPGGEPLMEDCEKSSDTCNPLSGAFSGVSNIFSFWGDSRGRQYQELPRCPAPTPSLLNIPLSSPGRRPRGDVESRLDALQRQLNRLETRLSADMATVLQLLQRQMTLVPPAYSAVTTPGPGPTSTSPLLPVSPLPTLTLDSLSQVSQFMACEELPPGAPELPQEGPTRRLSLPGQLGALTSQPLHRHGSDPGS

| Compound | hERG current change (%, negative = inhibition) at 10uM [%] |
| --- | --- |
| Cn1ncc(Br)c1C(=O)NC1CCCC1 | 24.1 |
| O=C(Nc1ccccc1)c1ccc(Br)c(S(=O)(=O)Nc2ccccn2)c1 | 14.5 |
| COc1ccccc1C1CC(c2ccc(Cl)cc2)Nc2ncnn21 (stereo not drawn) | -44.8 |
| COc1cc(O)c(C(CCN2CCCC2)c2ccc(N(C)C)cc2)c(OC)c1 (stereo not drawn) | -10 |
| CCOC(=O)C1CCN(C(=O)CCNS(=O)(=O)c2ccc3c(c2)CCN3C(=O)CC)CC1 | 7.82 |
| CCN(CC)CCCNC(=O)c1cc2c(-c3cccc(OC)c3)nn(C)c2s1 | -44.7 |
| COc1ccc(C)cc1N(C(=O)COc1cccc(F)c1)c1nc2ccccc2s1 | -27.2 |
| COC(=O)c1ccc(NC(=S)NC2CCCCC2)cc1 | 1.13 |
| CC1(C)NC(=O)N(CC(O)CN(c2ccccc2)S(=O)(=O)c2ccccc2[N+](=O)[O-])C1=O (stereo not drawn) | 13.7 |
| COC(=O)c1cc(C(=O)N2CCN(C(=O)c3ccco3)CC2)cc([N+](=O)[O-])c1 | -66.7 |
| CCOc1ccc(-c2nnc3ccc(SCc4ccc(C(=O)OC)o4)nn23)cc1 | -24.4 |
| COc1cc2c(cc1OC)-c1cc(OCCN3CCOCC3)nc(=O)n1CC2 | -11.5 |
| CC1CCCN(C(=O)Cn2c3ccccc3c3nc4n(c(=O)c32)CCS4)C1 (stereo not drawn) | -3.59 |
| COc1ccc(C(=O)CSc2nnc(-c3cccs3)n2-c2ccccc2)cc1 | 4.83 |
| CCC(c1nnnn1Cc1ccco1)N(Cc1cc2cc(OC)ccc2[nH]c1=O)C1CCCCC1 (stereo not drawn) | -6.37 |
| CCOc1ccc(OCCC(=O)OCC(=O)Nc2ccc3c(c2)OCCO3)cc1 | -5.02 |
| Cc1cccn2c(=O)c3cc(C(=O)NC(C)C)c(=N)n(Cc4ccncc4)c3nc12 | -72.4 |
| CCn1c(SC/C=C/c2ccccc2)nnc1-c1cccs1 | -66.3 |
| O=C(Nc1cccc(-c2ccc(F)cc2)c1)C1CCCN(Cc2cccnc2)C1 (stereo not drawn) | -60.2 |
| O=C(CSc1nnc(NC(=O)C2CC(=O)N(c3ccccc3)C2)s1)NCc1ccco1 (stereo not drawn) | 16.9 |
| O=C(c1sc2ccccc2c1Cl)N1CCN(c2ccccc2F)CC1 | -1.51 |

| Compound | hERG current change (%, negative = inhibition) at 10uM [%] |
| --- | --- |
| C=C1c2cc(C)ccc2NC(=O)N1c1ccccc1 | 2.71 |
| CN(c1ccccc1)c1nc(-n2ccnc2)nc(-n2ccnc2)n1 | -67.7 |
| CCCCc1ccc(NC(=O)C(C)CC)cc1 (stereo not drawn) | -50.5 |
| COc1ccc(C)cc1NC(=O)CN1CCN(CC(=O)Nc2ccccc2F)CC1 | -48.7 |
| COc1ccc2c(c1)cc1n2CCN=C1NN.Cl.O | 2.89 |
| COC(=O)CSc1ccc2nnc(CCNS(=O)(=O)c3ccccc3)n2n1 | 24.3 |
| CCOc1cccc(CNCCNC(=O)c2nonc2N)c1.Cl | -7.85 |
| COc1cccc(C2CNC3(CCCC(C)C3)c3[nH]c4ccccc4c32)c1OC.Cl (stereo not drawn) | -23.6 |
| CN1CCN(CC2(O)CCN(S(=O)(=O)c3ccc(Cl)cc3)CC2)CC1 | -36 |
| O=C(CCn1cccc1)Nc1ccc(OC(F)(F)F)cc1 | 2.32 |
| CC(C)CCCC(C)NC(=O)c1cc(S(=O)(=O)N2CCCCC2)ccc1N1CCOCC1 (stereo not drawn) | -36.8 |
| Cc1ccc(-n2c(=O)c(C#N)cc3c(=O)n4cccc(C)c4nc32)cc1 | 1.03 |
| CC(=O)NC1C(OCc2cccc(Br)c2)OC(COC(C)=O)C(OC(C)=O)C1OC(C)=O (stereo not drawn) | -12.4 |
| Fc1ccccc1N1CCN(C2CCCN(Cc3cccc(C(F)(F)F)c3)C2)CC1 (stereo not drawn) | -52.1 |
| COc1ccccc1/C=N/Nc1cc(C)nc2ccc(C)cc12 | 7.89 |
| O=C(O)CC1c2ccccc2CCN1S(=O)(=O)c1ccc(F)cc1 (stereo not drawn) | 8.32 |
| COc1cc(NS(=O)(=O)c2ccc(N/C=C(\C=O)c3nc4cc(Cl)ccc4o3)cc2)nc(OC)n1 | -2.34 |
| Cc1ccccc1OS(=O)(=O)c1cn(C)c(=O)n(C)c1=O | 11.4 |
| O=C(CNS(=O)(=O)c1ccc(F)cc1)N1CCN(c2ccccc2)CC1 | -11.7 |
| CN1CCN(c2ccc(NC(=O)c3ccc(C(F)(F)F)cc3)cn2)CC1 | -73.2 |
| COC(=O)c1ccccc1N/C=C/C(=O)c1ccc(Br)cc1 | 16.1 |
